Assay outcomes from PubChem.
This excerpt belongs to a sample that is enriched for hits.
PD-1 reverse act = activators reversing PD-1 mediated T-cell inhibition, primary screen, luminescence, primary human CD4 T cells, PD-L1 beads. CellTiter-Glo 96 h. activation, % (concentration not given with the values). 29,000 tested, under 10 active; call rule not given here;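 further: 0% = median vehicle wells and 100% = positive control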
NOMO-1 viab = NOMO-1 AML cell viability reduction, primary screen, STK33 inhibitor project, CellTiter-Glo luminescence; NOMO-1 AML viability, 72 h; AID 2330, 2010; 37,000 tested, 7.5% active; inhibition, % (concentration not given with the values); in the data active means inhibition above about 80%
STK33 kin inh = STK33 kinase inhibitors, primary screen, biochemical, luminescence, ADP-Glo, MBP substrate | Serine/threonine-protein kinase 33 (Homo sapiens), Q9BYT3 | inhibition, % at 12.5 µM | 27,000 tested, 0.44% active; in the data active means inhibition above about 20%
Target sequence (Q9BYT3 whole entry, looked up): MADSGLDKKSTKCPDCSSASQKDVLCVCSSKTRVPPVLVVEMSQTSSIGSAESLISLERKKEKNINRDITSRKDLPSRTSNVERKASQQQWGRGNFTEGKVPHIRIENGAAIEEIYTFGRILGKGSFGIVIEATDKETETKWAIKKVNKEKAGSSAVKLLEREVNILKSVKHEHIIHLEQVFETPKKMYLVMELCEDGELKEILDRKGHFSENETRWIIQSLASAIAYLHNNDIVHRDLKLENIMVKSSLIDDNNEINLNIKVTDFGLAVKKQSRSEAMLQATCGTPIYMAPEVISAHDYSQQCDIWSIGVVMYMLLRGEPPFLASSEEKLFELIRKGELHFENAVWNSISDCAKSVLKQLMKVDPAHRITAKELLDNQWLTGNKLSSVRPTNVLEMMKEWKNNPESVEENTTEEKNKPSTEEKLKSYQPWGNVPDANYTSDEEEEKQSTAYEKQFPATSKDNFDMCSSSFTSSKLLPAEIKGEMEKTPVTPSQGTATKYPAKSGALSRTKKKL
* = called active by the depositor; ? = inconclusive; nt = no result shown.

SMILES	PD-1 reverse act	NOMO-1 viab	STK33 kin inh
Cc1cc(O)cc2oc(=O)c3c(O)cc(O)cc3c12	-2	42	74*
CCc1nc2ccccc2c(=O)n1-c1ccc(OC)cc1	2	6	2
COc1ccc(C(=O)O[C@H]2CC[C@@]3(C)[C@@H]4CC[C@H]5[C@]6(O)C[C@H](O)[C@@]7(O)[C@@H](CN8C[C@@H](C)CC[C@H]8[C@@]7(C)O)[C@]6(O)C[C@@]53O[C@]24O)cc1OC	nt	-7	0
CC[C@@]12CCCN3CC[C@]4(c5cccc(OC)c5N(C(C)=O)[C@@H]4CC1)[C@H]32	2	22	1
CCN1C[C@]2(C)CC[C@H](OC)[C@@]34C2[C@H](O)C([C@@H]13)[C@@]1(OC)C[C@H](OC)[C@H]2C[C@@H]4[C@@H]1[C@H]2O	0	4	0
CC1=CC(=O)c2c(O)cccc2C1=O	nt	105*	-10
COC(=O)CC1=C(C(=O)OC)C2(C(=O)Nc3ccccc32)C(C(=O)OC)=C(N)O1 (stereo not drawn)	-1	16	nt
CC(C)c1cc2c(cc1O)[C@@]1(C)C[C@@H](O)CC(C)(C)C1CC2 (stereo partly drawn)	-1	103*	-3
CN(CC(=O)Nc1ccc(Cl)cc1C(=O)c1ccccc1)S(=O)(=O)c1ccc(Cl)cc1	-1	18	0
CCOCN(C(=O)CCl)c1c(C)cccc1CC	nt	109*	1
Cc1ccc(OC(=O)N(C)C[C@@H]2OCc3cnnn3CCCC(=O)N([C@H](C)CO)C[C@H]2C)cc1	nt	nt	2
C=C[C@H]1CN2CC[C@H]1C[C@@H]2[C@H](O)c1ccnc2ccccc12	nt	-29	2
CN1CCN(CC(=O)Nc2ccc(Br)cc2C(=O)c2ccccc2)CC1	-2	53	0
O=C1NC(=O)C(=C/C=C/c2ccccc2)C(=O)N1	-9	113*	nt
COc1ccc([C@H]2Oc3c(I)c(OC)cc(OC)c3C[C@@H]2O)cc1OC	nt	22	7
CCN1C[C@]2(C)CC[C@H](O)[C@@]34C2[C@H](OC)C([C@@H]13)[C@@]1(O)C[C@H](OC)[C@H]2C[C@@H]4[C@@H]1[C@H]2O	-9	107*	-2
COC(=O)[C@@]12C(=O)C(C)C(=O)[C@]1(C)C(C)=C[C@H]1[C@]3(C)CC[C@H](OC(C)=O)C(C)(C)[C@H]3CC[C@@]12C (stereo partly drawn)	3	17	-3
CC1(C)C(C(=O)Nc2nccs2)C1(C)C	-2	11	1
CCN1CC2(COC)CCC(O)C34C5CC6C(OC)CC(O)(C5C6O)C(C(OC)C23)C14 (stereo not drawn)	0	1	-1
C[C@H]1CN([C@@H](C)CO)C(=O)CCCn2nncc2CO[C@@H]1CN(C)C(=O)Oc1ccc2ccccc2c1	nt	nt	-4
CCC(C)C1NC(=O)C2CCCN2C(=O)C(CC(C)C)OC(=O)CCNC(=O)C(C)N(C)C(=O)C(C(C)C)N(C)C1=O (stereo not drawn)	0	106*	-4
CC(C)c1cc2c(cc1O)[C@@]1(C)C[C@@H](O)CC(C)(CO)C1CC2 (stereo partly drawn)	1	18	-1
N#C[C@@H](OC1OC(COC2OCC(O)C(O)C2O)C(O)C(O)C1O)c1ccccc1 (stereo partly drawn)	1	31	-2
CC(C)c1cc2c(cc1O)[C@@]1(C)CCCC(C)(C)[C@@H]1CC2O (stereo partly drawn)	-1	94*	-4
Cn1c(=O)c2c(ncn2CCCl)n(C)c1=O	nt	10	5
SMILES	PD-1 reverse act	NOMO-1 viab	STK33 kin inh
C[C@@H]1CN([C@@H](C)CO)C(=O)CCCn2cc(nn2)CO[C@@H]1CN(C)C(=O)Oc1cccc2ccccc12	nt	nt	3
O=c1c2ccccc2nc(CSc2ccccn2)n1-c1ccccc1Cl	2	6	1
O=c1cccc2n1C[C@H]1CNCC2C1	nt	6	4
C/C=C1/CN2C3Cc4c([nH]c5ccc(O)cc45)C2(O)CC1C3CO (stereo not drawn)	1	20	4
Cn1cc(C(=O)C(=O)N[C@H]2CN3CCC2CC3)c2ccccc21	3	-7	0
C=C1[C@@H](C)[C@H]2[C@H](Cc3ccccc3)NC(=O)[C@]23OC(=O)/C=C\[C@H](O)CCC[C@@H](C)C/C=C/[C@H]3[C@@H]1O	-13	120*	0
N#CC(CCN1CCN(c2ccccc2)CC1)(c1ccccc1)c1ccccc1	1	55	nt
CC(=O)Nc1ccc(Cc2ccc(NC(C)=O)cc2)cc1	-1	25	nt
C[C@]12CC[C@H]3[C@@H](CC[C@]4(O)C[C@@H](O)CC[C@]34C=O)[C@@]1(O)CC[C@@H]2C1=CC(=O)OC1	nt	115*	-1
COc1ccc(CN2CCN(CCO)CC2)c(OC)c1C	nt	nt	0
OC[C@H]1O[C@@H](Oc2c[nH]c3ccc(Br)c(Cl)c23)[C@H](O)[C@@H](O)[C@H]1O	-1	42	3
C/C=C1/C[N+]2([O-])C3CC1C(CO)C2Cc1c3[nH]c2ccc(OC)cc12 (stereo not drawn)	2	15	-2
Cc1cc(OC(=O)N(C)C)cc(=O)n1C	0	17	nt
CC(C)c1cc2c(cc1O)[C@@]1(C)CCCC(C)(C)[C@@H]1CC2	-3	?	-3
CC1(C)C(=O)C=C[C@@]2(C)C1C(=O)C(=O)[C@]1(C)C2CC[C@@]2(C)[C@H](c3ccoc3)C[C@H]3O[C@]321 (stereo partly drawn)	nt	108*	-8
CCOC(=O)C1=NN(c2ccc(C)cc2)C2c3cccc4cccc(c34)C12 (stereo not drawn)	0	22	nt
CC(=O)OC[C@]12C[C@H](O)C(C)=C[C@H]1O[C@@H]1[C@H](O)[C@@H](OC(C)=O)[C@@]2(C)[C@]12CO2	-5	123*	-2
OC[C@H]1O[C@@H](n2cnc3cc(Cl)c(Cl)cc32)C(O)[C@H]1O (stereo partly drawn)	4	87*	10
CCNC(=O)[C@H]1O[C@@H](n2cnc3c(N)ncnc32)C(O)[C@H]1O (stereo partly drawn)	8	1	3
CCCCC/C=C\C/C=C\C/C=C\C/C=C\CCCC(=O)NCc1ccc(O)c(OC)c1	nt	117*	-7
Cc1cc(OCC(=O)N(C)C)c2c3c(c(=O)oc2c1)CCCC3	-1	-6	nt
CC1=CC2/C=C(\C)CCC(O)C(O)/C=C/C(=O)C23C(=O)NC(CC(C)C)C3C1C (stereo not drawn)	-37	121*	0
C[C@@H]1O[C@@H](O[C@H]2C[C@@H](O)[C@]3(CO)[C@H]4[C@H](O)C[C@]5(C)[C@@H](C6=CC(=O)OC6)CC[C@]5(O)[C@@H]4CC[C@]3(O)C2)[C@H](O)[C@H](O)[C@H]1O	nt	119*	-6
